Giardia FBPA inh: blocks Giardia fructose-bisphosphate aldolase activity; A8B2U2; purified Giardia FBPA; Potency, µM (doses to about 59.6 µM), without a hit: at the highest dose activity, negative = inhibition, actives largely listed as inhibitors; hit rate 0.71% among 290,000; AID 2451; also: potency is read from the fitted curve at half-maximal effect; % is scaled to controls: 0 for no effect and ±100 for the full control effect; nearly all actives have a fitted effect of over 55% in size
Target sequence (A8B2U2 whole entry, looked up): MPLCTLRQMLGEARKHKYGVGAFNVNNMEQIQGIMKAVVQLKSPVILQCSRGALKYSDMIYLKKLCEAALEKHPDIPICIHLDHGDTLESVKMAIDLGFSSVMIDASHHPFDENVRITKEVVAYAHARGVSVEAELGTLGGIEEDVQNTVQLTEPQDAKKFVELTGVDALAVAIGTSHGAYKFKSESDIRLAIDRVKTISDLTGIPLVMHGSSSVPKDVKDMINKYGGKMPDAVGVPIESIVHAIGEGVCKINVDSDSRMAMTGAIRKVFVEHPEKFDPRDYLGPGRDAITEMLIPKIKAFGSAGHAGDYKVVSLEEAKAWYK
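Giardia FBPA (40 nM reagent) was preincubated 10 min at RT with compound (up to 57.5 uM final), then substrate plus GAPDH/TPI/NAD/arsenate coupling system with diaphorase/resazurin was added; resorufin fluorescence (525/598 nm) was read after 20 min.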
Shiga toxin inh: blocks Shiga toxin action in Vero cells. Vero cells, Shiga toxin protein synthesis inhibition reporter. inhibition, % at 38.7 µM. hit rate 9.2% among 290,000. AID 2315; in the data active = inhibition mostly above about 28%, no sharp cut-off; inactive = mostly below about 43%; also: 0% is about no effect
NS1 inh: blocks influenza NS1 protein function. Potency, µM (doses to about 46.1 µM), for the others: at the top dose activity, positive = more growth. hit rate 0.4% among 270,000. AID 2326; calls by dose curve; also: potency is read from the fitted curve at half-maximal effect; actives are rising curves; nearly all actives have a fitted effect of over 50% in size
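S. cerevisiae expressing influenza A NS1, grown in glucose, washed, then diluted 1:100 into pH 6.0 -URA galactose medium with 23 nl compound. Growth recovery read as OD600; NS1-free strain serves as control.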
Pf growth 48h: P. falciparum growth inhibition at 48 hours (one generation) | AID 504832 | Potency, µM (doses to about 28.7 µM), without a hit: at the top dose activity change, negative = inhibition, hits mostly inhibitors | hit rate 5.9% among 310,000 | P. falciparum luciferase growth in erythrocytes, 48 h; also: potency is read from the fitted curve at half-maximal effect; % is scaled to controls: 0 for no effect and ±100 for the full control effect
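Read-out is firefly luciferase luminescence from an integrated reporter in P. falciparum, so falling signal marks reduced parasite growth. Infected erythrocytes were at 2% hematocrit and 0.1% parasitemia (final) in Albumax-supplemented RPMI 1640.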
Cycloheximide cs: affects cycloheximide protein synthesis inhibition readout, counter-screen. cell reporter, cycloheximide protein synthesis inhibition counterscreen. max response, %. hit rate 12% among 300,000. AID 2314; in the data active = max response mostly above about 13%, no sharp cut-off; inactive = mostly below about 14%; also: read at 38.3 µM for the half of the compounds with a filed dose; 0% is about no effect
Pf growth 96h: P. falciparum growth inhibition at 96 hour, primary screen for plastid delayed-death inhibitors; Potency, µM (titrated, usually from 28.7 µM), inactives show top-dose activity change, negative = inhibition, most hits filed as inhibitors; AID 504834; hit rate 6.9% among 320,000; P. falciparum luciferase reporter growth, 96 h; also: potency is read from the fitted curve at half-maximal effect; % is scaled to controls: 0 for no effect and ±100 for the full control effect
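Two parasite generations (96 h, 37 C, 5% CO2) of compound exposure in infected erythrocytes (0.05% parasitemia, 2% hematocrit). Luciferase-reporter P. falciparum; decreased luminescence indicates inhibited growth, aimed at apicoplast-acting delayed death.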
Starred values were filed as active, the others as inactive; ? = inconclusive; . = no result shown; + = active, no number; ! = repeats disagree; [ ] = dose if it differs, or a comment. This is a sample that favours compounds with a hit; in the whole collection about 21% have one here. Unless noted, calls follow the shape of the dose curve; as a rule, active = well fitted curve in the direction sought with a large enough effect; inconclusive = small, poorly fitted or top-dose-only effect, or another doubt; inactive = no such curve, though single readings can be large; an effect the other way counts as inactive or inconclusive.

SMILES	Giardia FBPA inh	Shiga toxin inh	NS1 inh	Pf growth 48h	Cycloheximide cs	Pf growth 96h
CCc1ccc(NC(=S)Nc2cccc(OC)c2)cc1	-6%	67*	2%	16%	16*	?
Cc1ccccc1Cn1nnc(-c2cccc(C(=O)O)c2)n1	?	124*	-33%	198%	56*	17%
S=C(NCc1ccc(Cl)cc1)Nc1ccccc1	-4%	36	?	0%	8	-7%
COc1ccc(N=c2scc(-c3ccc(OC)cc3)n2CCO)cc1	-8%	63	-11%	16%	30*	15%
S=C(Nc1ccc(Cl)cc1Cl)N1CCCCC1	-2%	52	12%	25%	17*	?
CN(Cc1ccco1)C(=O)c1cc2c(s1)-c1ccc(Cl)cc1S(=O)(=O)C2	-3%	4	-3%	8%	17	-21%
CCn1c(NC(=O)Nc2cccc(C)c2C)cc2sccc21	-4%	13	12%	.	-4	13µM*
CN(CC(=O)Oc1ccc(-c2nnco2)cc1)S(=O)(=O)c1ccc(F)cc1	.	.	.	3%	.	18%
Cc1nc(S/C(=C/c2ccc(-c3cc(Cl)ccc3C)o2)C(=O)O)n[nH]1	-30%	103*	5%	37%	29*	42%
Cc1ncc([N+](=O)[O-])n1CC(=O)Nc1ccc2c(c1)OCO2	4%	-8	.	-8%	-1	19%
Cc1ccccc1Nc1nc(-c2sc(NC(=O)c3ccccc3)nc2C)cs1	-14%	50*	12%	9.3µM*	12	12µM*
COCC(=O)N1CCC2(CCCN(c3cccc(-c4ccccc4)c3)C2)CC1	-4%	.	.	.	.	.
O=C(O)C(c1ccccc1)N1C(=O)c2cccc3cccc(c23)C1=O (configuration not stated)	9%	-16	26%	-17%	1	1.5µM*
O=C(Nc1ccc2nc3n(c(=O)c2c1)CCCCC3)C(=O)N1CCN(c2ccccc2)CC1	3%	-3	1%	1.3µM*	1	?
COc1ccc(-c2nn(-c3ccccc3)cc2C(=O)N2CCN(S(=O)(=O)c3ccccc3C#N)CC2)cc1	.	.	.	?	.	9.3µM*
COC(=O)C1=C(Nc2ccccc2NC(=O)c2ccccc2C(=O)O)CSC1	-27%	103*	-7%	70%	56*	-1%
O=C(CCS(=O)(=O)c1ccccc1)Nc1nc2cc3c(cc2s1)OCO3	-4%	55	-8%	1%	34*	-23%
Cc1cc(C)n(-c2nnc3c4ccccc4n(C)c3n2)n1	-9%	113*	-30%	88%	44*	47%
CC1(C)O[C@@H]2[C@H](O1)[C@@H](COS(=O)(=O)O)O[C@H]2n1c(=S)[nH]c2c(=O)[nH]c(N)nc21	.	.	.	-9%	.	49%
CC1CN(C(=O)Cn2c(=O)oc3ccccc32)CC(C)O1 (configuration not stated)	0%	-10	-2%	4%	-3	16%
Cc1ccc(OC(=O)Nc2ccccc2)cc1	0%	65*	.	10µM*	43*	68%
Cc1nnc(SCC(=O)N2CCc3ccccc32)s1	-9%	+	-7%	15%	20*	?
CCCn1cc(SCC(=O)NCC2CCCO2)c2ccccc21 (configuration not stated)	0%	42*	-12%	24%	25*	15%
N#C/C(=C\C1=C(N2CCOCC2)C(=C/c2cccc([N+](=O)[O-])c2)/CC1)C(=O)Nc1ccccc1F	-3%	-7	-7%	?	-5	9.3µM*
Cc1ccc(NC(=O)CN(C)C(=O)c2cccc(Br)c2)cc1	5%	23	7%	16%	4	48%
SMILES	Giardia FBPA inh	Shiga toxin inh	NS1 inh	Pf growth 48h	Cycloheximide cs	Pf growth 96h
O=C(c1ccc(S(=O)(=O)Nc2ccccc2F)cc1)N1CCCC1	.	.	.	30%	.	27%
CCCC(=O)NC(c1ccc(C(C)C)cc1)c1ccc2cccnc2c1O (configuration not stated)	?	-10	-145%	1.5µM*	-2	15µM*
O=C(CSCc1ccccc1)NNc1c(F)c(F)cc(F)c1F	17%	34	-1%	-20%	10	-20%
CCn1ncc(/C=N/NC(=O)c2ccc3c(c2)OCO3)c1C	1%	23	-5%	5%	4	32%
Cc1onc(-c2c(Cl)cccc2Cl)c1C(=O)N1CCc2ccccc21	-11%	-13	-10%	8.3µM*	-2	0%
O=C(CN1CCCC1)Nc1ccc(OC(F)(F)F)cc1	?	.	7%	15%	20*	73%
CC(=O)c1ccc2c(c1)N(CCCN(C)C)c1ccccc1S2	5%[21.7 µM]	.	.	?	.	?
CC/C(=N/N=C(\CC)c1ccccc1)c1ccccc1	2%	21	21%	-10%	9	?
O=C(N/N=C/c1ccccc1O)C1(O)c2ccccc2-c2ccccc21	-28%	-6	0%	?	4	67%
CCOC(=O)N1CCN(C(=O)C2CCN(S(=O)(=O)c3ccc(OCC)cc3)CC2)CC1	-17%	-7	-5%	0%	0	44%
COc1ccc(-c2nc(NC(=O)c3ccccc3)sc2-c2ccc([N+](=O)[O-])cc2)cc1	-2%	-11	27%	-13%	1	?
Cc1ccc2nc(/C(C#N)=C/c3ccc(-c4cccc([N+](=O)[O-])c4)o3)[nH]c2c1	-2%	13	?	?	4	?
O=C1N(c2ccccc2)CCN1c1ccccc1	9%	.	-2%	322%	38*	10µM*
COC(=O)c1ccc(NC(=O)Nc2ccccc2F)cc1	-1%	115*	-49%	94%	40*	?
CSCc1ccc(C(=O)N2CCCC(Nc3ccc4c(c3)OCCO4)C2)o1 (configuration not stated)	0%	1	8%	-18%	0	50%
Cc1cc(Cl)ccc1Oc1nccc(N(C)C)c1C#N	5%	21	10%	25%	14*	?
CCc1nc(N2CCN(C(=O)c3ccco3)CC2)c2c3c(sc2n1)CCCC3	4%	-4	-8%	?	-2	41%
O=C(O)CSCC(=O)Nc1ccc(C(=O)O)cc1	8%	20	3%	6%	11	.
O=C(NC(=S)Nc1cccc(O)c1)c1ccco1	?	94*	1%	84%	54*	146%
CCO[C@H]1OC(C(N)=O)=C[C@@H](C)[C@@H]1CCCO	1%	-14	3%	0%	-2	0%
N#C/C(=C\C1=C(N2CCOCC2)C(=C\c2ccc(Cl)cc2)/CC1)C(=O)Nc1ccccc1F	1%	-6	7%	-22%	-3	?
CN1/C(=C\C(=O)c2cccc([N+](=O)[O-])c2)Sc2ccccc21	-3%	97*	-13%	226%	38*	161%

Bioassay records deposited in PubChem by National Center for Advancing Translational Sciences (NCATS).
